Experimental data taken from the supplement of paper PMC8387472.
Structures can show the parent of a compound that is named as a salt. ± gives the standard deviation of the averaged measurements.

System: mESC LDLR-Dup GFP reporter (SpCas9 MH-deletion repair)
Test: fraction of GFP+ cells relative to DMSO control (fold change); higher = more MH-deletion repair to in-frame LDLR (or more editing)
Conditions: 2 µM; 7 days post-transfection

SMILES	fraction of GFP+ cells
CC(C(=O)Nc1cccc(/N=C/c2c(O)ccc3ccccc23)c1)c1ccccc1 (centres undefined) [Salermide]	0.987 ± 0.56
Nc1nc(N)c(N=O)c(OCC2CCCCC2)n1	0.999 ± 0.11
Cc1cnc(NC(=O)Nc2cc(Br)c(C)cc2OC[C@@H]2CNCCO2)cn1	1.14 ± 0.08
CN1CCN(Cc2ccc(NC(=O)Nc3ccc(Oc4ccnc(N)n4)cc3)cc2C(F)(F)F)CC1	0.335 ± 0.13
CCCC(CCC)C(=O)O [valproic acid]	0.696 ± 0.13
CC(C)c1cnn2c(NCc3ccccc3)cc(NCCCCCCN)nc12	1.07 ± 0.18
N#Cc1ccc(COC[C@H]2O[C@@H](n3c(NCc4ccc(Cl)c(Cl)c4)nc4c(N)ncnc43)[C@H](O)[C@@H]2O)cc1	1.89 ± 0.17
CN(CCOc1ccc(CC2SC(=O)NC2=O)cc1)c1ccccn1 (centres undefined) [Rosiglitazone]	1.48 ± 0.26
CC[C@H](CO)Nc1nc(NCc2ccccc2)c2ncn(C(C)C)c2n1 [Roscovitine (Seliciclib,CYC202)]	1.06 ± 0.096
C=C(C)[C@@H]1CC[C@]2(C(=O)O)CC[C@]3(C)[C@H](CC[C@@H]4[C@@]5(C)CC[C@H](O)C(C)(C)[C@@H]5CC[C@]43C)[C@@H]12 [Betulinic acid]	0.997 ± 0.13
Cc1nc(N)sc1-c1ccnc(Nc2ccc(N3CCOCC3)cc2)n1	0.334 ± 0.28
CN1CCN(c2c(F)cc3c(=O)c(C(=O)O)cn4c3c2OCN4C)CC1 [Marbofloxacin]	1.19 ± 0.59
COc1cc2c(Nc3ccc(NC(=O)c4ccccc4)cc3)ncnc2cc1OCCCN1CCOCC1	0.59 ± 0.2
NS(=O)(=O)C#Cc1ccccc1	1.11 ± 0.052
COc1cc2c(c(OC)c1OC)-c1c(cc3c(c1OC)OCO3)CC(C)C(C)C2 (centres undefined) [Schisandrin B (Sch B)]	1.02 ± 0.2
O=c1c(O)c(-c2ccc(O)c(O)c2)oc2cc(O)ccc12 [Fisetin]	1.39 ± 0.39
Nc1nc(F)nc2c1ncn2[C@@H]1O[C@H](COP(=O)(O)O)[C@@H](O)[C@@H]1O [Fludarabine Phosphate]	0.855 ± 0.23
CC1(C)CCC2=C(O1)c1ccccc1C(=O)C2=O [Beta-Lapachone]	0.973 ± 0.027
O=c1nc(N2CCOCC2)oc2c(-c3cccc4c3sc3ccccc34)cccc12	0.761 ± 0.24
O=C(Nc1ccncc1)c1cc([N+](=O)[O-])ccc1Cl	1.74 ± 0.44

SMILES	fraction of GFP+ cells
CCn1cc(C(=O)O)c(=O)c2cc(F)c(N3CCN(C)CC3)cc21 [Pefloxacin Mesylate Dihydrate]	1.13 ± 0.09
O=C(Nc1ccccc1-c1cn2c(CN3CCNCC3)csc2n1)c1cnc2ccccc2n1	1.19 ± 0.68
Nc1[nH]cnc2ncnc1-2 [Adenine]	0.896 ± 0.31
N=C(NOCC(O)CN1CCCCC1)c1cccnc1 (centres undefined)	0.805 ± 0.12
Nc1[nH]cnc2ncnc1-2 [Adenine HCl]	1.31 ± 0.32
O=C(O)c1cn(C2CC2)c2cc(N3CCNCC3)c(F)cc2c1=O [Ciprofloxacin]	1.01 ± 0.28
CC(=O)Nc1ccc(NC(=S)NC(=O)c2ccc(C(C)(C)C)cc2)cc1 [Tenovin-1]	0.623 ± 0.14
N#Cc1cnc(Nc2cc(NC[C@H]3CNCCO3)c(C(F)(F)F)cn2)cn1	1.18 ± 0.1
COc1ccc(-c2oc3c(CC=C(C)C)c(O[C@@H]4O[C@H](CO)[C@@H](O)[C@H](O)[C@H]4O)cc(O)c3c(=O)c2O[C@@H]2O[C@@H](C)[C@H](O)[C@@H](O)[C@H]2O)cc1 [Icariin]	1.26 ± 0.2
NC(=O)c1ncn([C@@H]2O[C@H](CO)[C@@H](O)[C@H]2O)c1O [Mizoribine]	1.05 ± 0.12
O=C(NC(NC(=S)Nc1ccc(F)c([N+](=O)[O-])c1)C(Cl)(Cl)Cl)C(c1ccccc1)c1ccccc1 (centres undefined)	0.561 ± 0.13
COc1ccc(CC(=O)Nc2nc3c(s2)CCc2ccccc2-3)cc1OC	1.51 ± 0.37
C[C@@H](N)c1ccc(C(=O)Nc2ccnc3[nH]ccc23)cc1	1.54 ± 0.27
CC(=O)c1cc([N+](=O)[O-])c(Sc2ccc(F)cc2F)s1	0.785 ± 0.22
C[C@H]1COc2c(N3CCN(C)CC3)c(F)cc3c(=O)c(C(=O)O)cn1c23 [Levofloxacin]	0.954 ± 0.01
O=C(NCCN1CCOCC1)Nc1ccc(C(=O)/C=C/c2cccc(N3CCOCC3)n2)cc1	1.18 ± 0.16
CN1CCc2c(c3ccccc3n2Cc2ccc(C(=O)NO)cc2)C1 [Tubastatin A]	0.802 ± 0.093
C=CCc1ccc(O)c(-c2cc(CC=C)ccc2O)c1 [Magnolol]	0.713 ± 0.084
Nc1ccc(O)c(C(=O)O)c1 [Mesalamine]	0.933 ± 0.049
